This experiment in a line: reversal of MRP1-mediated doxorubicin resistance, pilot screen, H69AR cells, doxorubicin co-treatment (AID 601). As to conditions: H69AR cells + 2 uM doxorubicin, CellTiter-Glo, 72 h; measured here: viability with 2 uM doxorubicin; at 10 µM; stronger effect = lower value. On the technique in general: In ATP-based viability assays light output follows the ATP content of the culture.
Regarding `CC1(C)CC(=O)C2=C(C1)N(Cc1ccco1)C(=O)C2(NC(=O)C1CCCCC1)C(F)(F)F` (centres undefined), the viability – broadly, a read-out of living cells in per cent, often relative to untreated cells – was 81.3%.

With `C=CCn1c(=S)[nH]c2nc3c(cc2c1=O)COC(C)(C)C3`, the viability came out at 72%.

Regarding `CC(=O)Nc1ccc(S(=O)(=O)N(CC(=O)O)Cc2ccccc2)cc1`, the viability turned out to be 104%.

With `Cc1cccc2cc(C#N)c(SCCN3CCCCC3)nc12`, the viability turned out to be 78.2%.

Consider `CSc1nnc(-c2cnccn2)n1C`, for which the viability worked out at 89.7%.

For the molecule `COc1ccccc1NC1=NC2(CCCC2)N=C(N)N1`, the viability was found to be 90.9%.

`CC(C)C(c1nnnn1C1CCCC1)N1CCCc2ccccc21` (centres undefined): the viability was 91.2%.

Turning to `COc1cc(NC(=O)c2cc(-n3cnnc3)ccc2Cl)cc(OC)c1`, the viability came to 83.7%.

Turning to `Cc1ccc(OCc2nnc(SCC(=O)N3CCOCC3)n2C)cc1`, the viability was found to be 88.5%.

In the case of `CCc1nc(C)ccc1OCC(=O)O`, the viability was 106%.

Consider `CCCOc1ccc(N2C(=O)CC(NCCCN3CCC(C(N)=O)CC3)C2=O)cc1` (centres undefined), for which the viability was 91.9%.

Regarding `CC1CCCCN1CCNS(=O)(=O)c1ccc2c(c1)oc(=O)n2C` (centres undefined), the viability was found to be 99.9%.

Take `COc1cccc(C(c2nnnn2Cc2ccccc2)N2CCN(C(=O)c3ccco3)CC2)c1OC` (centres undefined): the viability was 91.4%.

In the case of `COc1ccc(S(=O)(=O)N2CCC(C(=O)NCc3ccco3)CC2)cc1`, the viability came to 88.5%.

As for `CSC1CCCCC1(O)CSc1nc2c(cc1C#N)CCCC2` (centres undefined), the viability is 95.2%.

In the case of `CCSc1nnc(NC(=O)c2cc(C)oc2C)s1`, the viability was 87.1%.

Consider `COC(=O)c1ccc(CN(c2ccccc2OC)S(=O)(=O)c2cccs2)o1`, for which the viability is 102%.

In the case of `O=C1c2cccnc2C(=O)N1c1cccc(-c2nc3ccccc3o2)c1`, the viability came out at 86.4%.

Regarding `COc1ccc(S(=O)(=O)Nc2ccc3c(c2)OCO3)cc1Cl`, the viability stood at 82%.

For the molecule `CC1CC(C)CN(CCCNC(=O)c2ccc3c(c2)NC(=O)C(N2CCCCC2)S3)C1` (centres undefined), the viability is 82.8%.

For the molecule `Cc1cc(NC(=O)C2CCCC2)nc2c1c(=O)oc1ccccc12`, the viability turned out to be 87.8%.

As for `Cc1cccc(NC(=O)CN(C)S(=O)(=O)c2ccccc2)n1`, the viability worked out at 85.4%.

Take `O=C1c2ccccc2C(=O)N1CCCCN1CCN(CCCCN2C(=O)c3ccccc3C2=O)CC1`: the viability was 84.8%.

As for `CCOC(=O)c1sc(NS(=O)(=O)c2ccc(NC(C)=O)cc2)nc1C`, the viability was found to be 88.1%.

As to `O=C(NCc1ccc(F)cc1)c1cc(-c2ccco2)on1`, the viability worked out at 101%.

Turning to `COc1cccc(C(=O)Nc2cccc(C(=O)N3CCOCC3)c2)c1`, the viability worked out at 77.1%.

Regarding `Cc1nc(SCC(=O)c2c[nH]c3ccccc23)n[nH]1`, the viability came to 81.4%.

For `CCOC(=O)C1CCN(S(=O)(=O)c2cccc(-c3csc(C)n3)c2)CC1`, the viability was found to be 84.5%.

In the case of `COc1ccc2c(c1)CCc1c(C(=O)N3CC4(C)CC3CC(C)(C)C4)noc1-2` (centres undefined), the viability was found to be 74.3%.

Regarding `C=CCn1c(SCc2cc(=O)n3ccsc3n2)nnc1C1CCCCC1`, the viability was determined as 79.1%.

Regarding `CCOC(=O)C1C(=O)NC(SCC(=O)Nc2nccs2)=C(C#N)C1c1ccccc1OCC` (centres undefined), the viability came to 72.3%.

Consider `Cc1ccc(-c2nc(-c3cccnc3)no2)c(C)c1`, for which the viability amounted to 90.7%.

Consider `COC(=O)c1[nH]c(C)c(/C(O)=C2\C(=O)C(=O)N(CCCN3CCOCC3)C2c2ccccn2)c1C` (centres undefined), for which the viability came to 96.1%.

On to `CCOc1ccccc1NC(=O)CCSc1nc2n[nH]c(C)c2c(=N)n1-c1ccccc1Cl`, for which the viability was determined as 16.4%.

As for `CC(=O)c1cc(-c2ccccc2)n(CC(=O)N2CCN(C3CCCC3)CC2)c1C`, the viability amounted to 80.6%.

On to `O=c1ccn(Cc2ccccc2Cl)cc1`, for which the viability was found to be 78.4%.

Regarding `COC(=O)c1c(C(=O)OC)n(CCCN)c2ccc(C)cc12`, the viability was 85.3%.

In the case of `CN(CC(=O)Nc1ccccc1Cl)C(=O)COC(=O)CNC(=O)c1ccc(Br)o1`, the viability came to 89.5%.

`O=C(CN1C(=O)CC(c2ccccc2)=Nc2ccccc21)NCc1ccco1`: the viability was determined as 79.4%.

Values taken from PubChem BioAssay.
